DAX1 inh-1 – blocks DAX1 repression of SF-1 activated StAR promoter. inhibition, % at 6.8 µM. HEK293T StAR-luciferase reporter, SF-1/DAX-1 repression relief. 1.1% of 370,000 active;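 active = inhibition above the mean over all tested compounds plus 3 SD, cut at about 3.6% in these data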;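 also: 0% = DAX-1 cells with DMSO and 100% = cells lacking DAX-1 with DMSO; higher inhibition means more luminescence from relief of DAX-1 repression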
hgDAF-12 ag – hgDAF-12 agonism, primary luciferase screen | HEK293 GAL4-hgDAF12 UAS-luciferase reporter, agonist luminescence; normalized to butyrate control | activation, % at 6.8 µM | 1.8% of 370,000 active | AID 687014;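 active = activation above a cutoff set at the mean of all screened compounds plus 3 SD, cut at about 10% in these data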;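 also: 0% = DMSO wells and 100% = sodium butyrate wells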
DAX1 inh-2 – inhibits human nuclear receptor DAX1; P51843; HEK293 Gal4-DAX1 luciferase reporter, luminescence; inhibition, % at 6.75 µM; 0.99% of 340,000 active;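 active = inhibition above the mean over all tested compounds plus 3 SD, cut at about 4.2% in these data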;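 also: 0% = DAX1-transfected cells with DMSO and 100% = empty-vector control cells with DMSO; inhibition shows as a rise in luminescence from relieved DAX1 repression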
AHR act – activators of human aryl hydrocarbon receptor; AID 2796; activation, % at 5 µM; P35869; AHR-responsive luciferase reporter cells, luminescence; 2.5% of 320,000 active; in the data active = activation above about 47%;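 also: 0% = vehicle wells and 100% = reference agonist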
ssDAF-12 act – activates DAF-12 receptor from parasite S. stercoralis; HEK293 ssDAF-12/GRIP1 lit1-tk-luc reporter, luminescence; % of 3 µM dafachronic acid response; 1% of 370,000 active; activation, % at 6.8 µM;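 active = activation above the mean over all tested compounds plus 3 SD, cut at about 0.9% in these data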;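 also: 0% = DMSO-only wells and 100% = 3 µM delta7-dafachronic acid wells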
hcDAF12 agonist – activates DAF-12 receptor from parasite H. contortus; HEK293 hcDAF-12 lit1-tk-luc reporter, luminescence; 0% DMSO, 100% Δ7-dafachronic acid; 1.4% of 370,000 active; activation, % at 6.8 µM;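 active = activation above the mean of all tested compounds plus 3 SD, cut at about 5.5% in these data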;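 also: 100% = response to 3 µM Δ7-dafachronic acid high control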
LXRb hcDAF ctr – activates human LXR-beta, counter-screen for hcDAF-12 agonists. activation, % at 6.8 µM. AID 743027. shares compounds with hcDAF12 agonist. HEK293 Gal4-LXR tk-luc reporter, luminescence, 24 h; normalized: DMSO 0%, positive control 100%. 3,400 tested, under 10 active;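 active = mean percent activation of the reporter above a cutoff set as the average over tested compounds plus their standard deviation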
Target sequence (P55055 whole entry, looked up, the tested form may be a part): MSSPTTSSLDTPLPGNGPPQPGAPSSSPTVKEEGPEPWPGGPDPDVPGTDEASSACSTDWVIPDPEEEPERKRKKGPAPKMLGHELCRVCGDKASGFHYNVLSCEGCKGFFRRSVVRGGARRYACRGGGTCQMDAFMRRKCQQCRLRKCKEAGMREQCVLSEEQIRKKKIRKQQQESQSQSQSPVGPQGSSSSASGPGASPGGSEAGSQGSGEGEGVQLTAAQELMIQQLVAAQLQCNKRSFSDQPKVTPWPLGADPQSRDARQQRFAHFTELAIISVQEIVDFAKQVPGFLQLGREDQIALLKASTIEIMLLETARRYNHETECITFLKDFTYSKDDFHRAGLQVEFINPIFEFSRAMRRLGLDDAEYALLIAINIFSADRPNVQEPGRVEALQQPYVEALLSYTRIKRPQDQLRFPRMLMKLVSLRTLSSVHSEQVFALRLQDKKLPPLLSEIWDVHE
hcDAF12 conf – hcDAF-12 agonism, confirmation assay. shares compounds with hcDAF12 agonist. HEK293 hcDAF-12 lit1-tk-luc reporter, luminescence; % of Δ7-dafachronic acid response. activation, % at 6.8 µM. 61% of 3,400 active. AID 743032;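 active = mean activation across triplicate tests above the threshold derived from the earlier primary screen, cut at about 5.5% in these data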;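 also: 0% = DMSO only wells and 100% = 3 µM Δ7-dafachronic acid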
The depositor's hits bear a star; x = no result given. Only some compounds are listed: those with a hit (about 5.7% of all), similar ones and a draw of the others.

SMILES | DAX1 inh-1 | hgDAF-12 ag | DAX1 inh-2 | AHR act | ssDAF-12 act | hcDAF12 agonist | LXRb hcDAF ctr | hcDAF12 conf
Cn1c(NCc2cc(Br)ccc2O)nc2ccccc21 | -1 | -1 | 2 | -2 | -1 | -2 | x | x
COc1cccc2c1SCc1ccccc1C2CC(N)=O (stereo not given) | 1 | 0 | 1 | 16 | 0 | 6.8* | 0 | 3
CCSc1nnc(Cc2cc(=O)[nH]c(=O)[nH]2)n1-c1ccc(F)cc1 | 0 | 0 | 1 | 0 | -1 | 3 | x | x
Cc1ccc(C)c2c1c1ccccc1n2C | 1 | -1 | 0 | 10 | -1 | 3 | x | x
Cc1cc(-c2ccccc2)nc2oc(C(=O)NN)c(N)c12 | -1 | -1 | 0 | 44 | 1.2* | 6.6* | 0 | 4
COC(=O)CC(=O)CSc1nc2c(cc1C#N)CCCCC2 | 3 | 11* | 2 | 1 | 0 | 10* | 0 | 4
CN(C)CCNC(=O)C(=O)C1C(=O)Nc2ccccc21 (stereo not given) | 0 | -1 | x | 18 | 0.9* | 8.0* | 0 | 5
COc1ccc(-n2c(=O)c3ccccc3n(CC(=O)c3ccccc3)c2=O)cc1OC | 0 | -1 | -1 | -3 | -1 | 0 | x | x
CCOC(=O)C(C)(C)Sc1nc2c(cnn2-c2ccc(C)cc2)c(=O)[nH]1 | 0 | 2 | 0 | -3 | -1 | 8.8* | 0 | 0
Cn1c(NC(=O)COc2ccccc2)cc(=O)n(C)c1=O | 0 | 1 | -1 | 29 | -1 | 6 | x | x
CCS(=O)(=O)Nc1ccc(-c2nc3cccnc3s2)cc1 | 3 | 11* | 1 | 66* | 1 | 6.9* | 2 | 7.7*
CN(C)c1cccc(/C=C(\C#N)c2ccccc2)c1 | -1 | 19* | 0 | 1 | 1.2* | 7.1* | 2 | 9.0*
COC1=C[C@H](C(=O)NC2CCN(Cc3ccccc3)CC2)[C@H](C)[C@@H](c2ccccc2)CC1=O | 0 | 0 | x | x | -1 | -2 | x | x
CCC(C(=O)NCCCN1CCN(C)CC1)n1nc(C)c2sc3ccccc3c2c1=O (stereo not given) | 0 | 0 | 0 | 1 | -1 | 0 | x | x
COc1cc(-c2noc(C)c2C(=O)NCCCN2CCOCC2)cc(OC)c1OC | 1 | 3 | 0 | 1 | -1 | -1 | x | x
Cc1ccc(C(=O)c2c3ccc(C(F)(F)F)cc3[n+]([O-])n2CCC(N)=O)cc1 | 0 | 1 | 1 | 11 | 0 | 7.8* | 0 | 2
O=C(NC(=S)N1CCCc2ccccc21)c1ccc(Cl)cc1 | 1 | 4 | 2 | 44 | 0 | 7.9* | 0 | 9.2*
Cc1nn2c3ccccc3nc2c2ccccc12 | 1 | 5 | 1 | 59* | 1 | 7.5* | 0 | 7.1*
Cc1ccc(S(=O)(=O)NCC(=O)Nc2ccc3c(c2)OCO3)cc1 | 0 | 0 | -1 | 7 | -1 | -1 | x | x
CCC(C)c1ccccc1NC(=O)CN(C)CCOc1ccc(Cl)cc1 (stereo not given) | 0 | 1 | 0 | 1 | -1 | 9.2* | 0 | 0
Cc1ccc(NC(=O)c2noc3c2CCCCC3)cc1 | 3 | 11* | 2 | 38 | 1.2* | 10* | 2 | 8.2*
CCCOC1CCCN(C(=O)c2ccc3oc(C(C)C)nc3c2)C1 (stereo not given) | 1 | 5 | 2 | 6 | -1 | 2 | x | x
COc1ccc(NC(=O)CN(C)C(=O)C2(c3ccccc3)CCCC2)cc1 | -2 | -1 | 1 | -1 | -1 | -2 | x | x
O=C(Nc1nnc(SCC(=O)N2CCCc3ccccc32)s1)c1ccc2ccccc2c1 | 0 | 3 | 0 | 9 | 1 | 3 | x | x
CC(C)CSc1nnc2c3ccccc3n(C)c2n1 | 2 | 10 | 10* | 57* | 1.6* | 14* | 1 | 11*
COc1cccc(-n2c(SCC(=O)N3CCCCC3)nc3c([nH]c4ccccc43)c2=O)c1 | 1 | 2 | 0 | 17 | 0 | 7.0* | 0 | 4

Screening results from PubChem.
